The list is not random: actives were taken first. Their share in the collection is about 7.9%.
Marburg entry inh = Marburg virus entry inhibition; Marburg virus pseudotyped entry inhibition, cell reporter; 300,000 tested, 1.8% active; Potency, µM (top dose mostly 37.8 µM), for the others: top-dose activity change, negative = inhibition, actives largely listed as inhibitors; calls by dose curve; tested in HEK293 cells; note: potency is the fitted concentration of half-maximal effect
HCMV inh = inhibitors of human cytomegalovirus; AID 1259415; activity change, negative = inhibition, % at 57.5 µM; HFF cells, HCMV-luciferase reporter, 72 h; active compounds read low; 410,000 tested, 4.5% active; in the data active = activity change below about -60%; inconclusive = no clear call, values can overlap the other calls; inactive = above about -39%
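Luciferase read-out from HCMV-luciferase-infected HFFs (MOI 1 PFU/cell) 72 h post infection at 37C; compounds added after 16 h cell attachment; activity normalized between buffer-only basal and Salinomycin (10uM) inhibitor controls.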
FMDV antiviral = antivirals against foot and mouth disease virus; 410,000 tested, 1.2% active; Potency, µM (doses to about 57.9 µM), for the others: top-dose activity change, negative = inhibition, most hits filed as inhibitors; FMDV antiviral cell-based qHTS; calls by dose curve; tested in HEK293T cells; note: read-out not given here; potency is the fitted concentration of half-maximal effect; nearly all actives have a fitted effect of over 45% in size
Lassa entry inh = Lassa virus entry inhibition; Lassa virus pseudotype entry inhibition, cell reporter; Potency, µM (highest dose often 37.9 µM), inactives show top-dose activity change, negative = inhibition, most hits filed as inhibitors; 300,000 tested, 1.2% active; calls by dose curve; tested in HEK293 cells; note: potency is the fitted concentration of half-maximal effect; nearly all actives have a fitted effect of over 50% in size
HCV inhibitor = inhibitors of hepatitis C virus infection; Huh7.5.1 HCVcc-Cre infection, luciferase reporter, 44 h; Potency, µM (series often up to 41.8 µM), without a hit: at the top dose activity change, negative = inhibition, most hits filed as inhibitors; 340,000 tested, 3.4% active; AID 651820; active = well fitted inhibition curve with a large enough effect; inconclusive = small, poorly fitted or top-dose-only effect, or another doubt; inactive = no such curve, though single readings can be large or run the other way; note: potency is the fitted concentration of half-maximal effect
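Whole-lifecycle infectious HCVcc-Cre system; cells 1,000/well, compound then virus (~0.5 moi) added 4 h after plating, 44 h culture. Luciferase read 15 sec following 15 min substrate incubation, room temp.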
Starred values were filed as active, the others as inactive; ? = inconclusive; . = not tested or not shown; ! = repeats disagree; [ ] = remark or other dose. % is set by controls: 0 for no effect and ±100 for the full control effect.

SMILES	Marburg entry inh	HCMV inh	FMDV antiviral	Lassa entry inh	HCV inhibitor
COc1ccc(Nc2cc(C)nc3ccccc23)cc1	?	?	-15%	-1%	?
CCOC(=O)c1c(NC(=O)/C=C\C(=O)O)sc(C)c1-c1ccccc1	-23%[46.1 µM]	-17	?	-13%	12%
O=C(Nc1c2c(nn1-c1ccc(Cl)cc1)CS(=O)(=O)C2)c1ccc2c(c1)OCO2	-8%	-2	-3%	4%	?
CC(C)COc1nc2ccccc2nc1[C@H](C#N)C(=O)NC1CCCCC1	-1%	.	.	.	.
CCCNC(=S)N1CCN(c2nc(C)nc3sc4c(c23)CCCC4)CC1	?	?	-28%	?	?
COc1ccc(NC(=O)c2cccc(N3C(=O)C4C5C=CC(C6CC56)C4C3=O)c2)c(OC)c1 (configuration not stated)	?	-18	-30%	18µM*	-29%
CCOC(=O)C1=C(C)N=C2SC(C(=O)OC)=CC(=O)N2C1c1ccc(OC)cc1 (configuration not stated)	-27%[46.1 µM]	6	14µM*	.	-1%
COc1ccc(C(=O)Nc2ccc(Cl)cc2C(=O)N2CCCC(C)C2)cc1 (configuration not stated)	-10%	-100*	17%	-3%	?
Cc1ccc2c(c1)N(S(=O)(=O)c1cc(-c3onc(C)c3C)ccc1C)CCO2	14%[46.1 µM]	-67*!	?	?	5µM*
O=C(Nc1ccc2nc(SCC(=O)N3CCCC3)sc2c1)c1ccccc1F	?	-1	0%	12%[46.1 µM]	.
CCCCC(CC)COC(=O)c1ccccc1C(=O)OCC(CC)CCCC (configuration not stated)	.	54	-10%	.	5.6µM*
NC(=O)COC(=O)[C@H](Cc1c[nH]c2ccccc12)NC(=O)c1ccc(F)cc1	2%[46.1 µM]	31	23%	-2%[46.1 µM]	4%
Cc1cccc(NC(=O)/C(C#N)=C/c2ccco2)c1	.	8	45%	?	.
CCCCCCN1C2=NCCN2c2ccccc21	?	-18	?	-26%	?
O=C(c1ccc2c(c1)N(Cc1ccc(F)cc1)C(=O)c1ccccc1S2=O)N1CCOCC1 (configuration not stated)	?	3	-19%	14%[46.1 µM]	.
Cc1sc2ncnc(Sc3ccccc3C(=O)Nc3ccc(Br)cc3)c2c1C	-18%	-27	9%	-19%	5.6µM*
CCN(CC)CCn1c2ccccc2c2cnc(N)c(C#N)c21	11µM*	-98*	-19%	?	10µM*
COC(=O)c1ccccc1NC(=O)c1onc(C)c1Cl	.	-3	-14%	.	-7%
O=C(COc1ccccc1)Nc1nc(-c2ccc(S(=O)(=O)N3CCOCC3)cc2)cs1	?	-38	14µM*	?	?
Nc1c(C(=O)Nc2ccc(S(=O)(=O)N3CCCC3)cc2)sc2nc3ccc(OC(F)(F)F)cc3cc12	6.3µM*	-96*	-1%	?	?
COc1ccc2c(Sc3ccccc3)c(C(=O)N3CCC(C)CC3)[nH]c2c1	3%[46.1 µM]	32	98%	8%[46.1 µM]	.
CCOC(=O)c1c(NC(=O)C(C)N2CCN(C(=O)c3ccco3)CC2)sc2c1CCCC2 (configuration not stated)	?	-39	?	11µM*	10µM*
COc1cccc(S(=O)(=O)N(C)C[C@@H]2Oc3ncc(Br)cc3C(=O)N([C@H](C)CO)C[C@@H]2C)c1	.	-10	.	.	.
COc1ccc(S(=O)(=O)n2ccc(-c3ccc4c(c3)CCC(C)(C)O4)n2)cc1	?	-85*	-20%	?	-74%
COc1ccc(NC(=O)[C@H](Cc2c[nH]c3ccccc23)NC(=O)[C@@H]2Cc3ccccc3CN2)cc1	.	.	-4%	.	?
SMILES	Marburg entry inh	HCMV inh	FMDV antiviral	Lassa entry inh	HCV inhibitor
CCc1ccc(-n2c(=O)c3c4c(sc3n(Cc3ccc(F)cc3)c2=O)CCCC4)cc1	18%[46.1 µM]	14	-14%	17%[46.1 µM]	.
O=C1N(Cc2cccnc2)C[C@@H]2C[C@@H](c3cccc(OC4CCCC4)c3)N3CCC[C@@]123	21%[46.1 µM]	?	13%	3%[46.1 µM]	13µM*
COc1cccc(-c2nc(CS(=O)(=O)CC(=O)NC3CCCc4ccccc43)c(C)o2)c1 (configuration not stated)	.	?	-7%	.	11µM*
O=C(c1c[nH]cc1-c1ccccc1)c1cccc2ccccc12	12µM*	6	-21%	-16%	-26%
CN(C)CCCOc1ccc(C(C)(C)c2ccccc2)cc1	13µM*	-33	-15%	?	11µM*
Cn1nnnc1SCCNCc1ccc(OCc2ccccc2Cl)cc1	?	-105*	0%	-3%[46.1 µM]	.
